Measured values taken from PubChem BioAssay (EPA / NIEHS).
Calls of active or inactive are those of the source. How the source made its calls: active means hit-call score of the fitted dose curve at least 0.9, where 1 is the maximum; inactive means score below 0.9.

Assay: APR_HepG2_CellCycleArrest_24hr: Apredica 24-hour HepG2 Assay for Cell Cycle Arrest (AID 2282905);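 further: cell cycle arrest scored as ratio of 2N to 4N nuclear DNA content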
Conditions: imaging, actives raise or lower the signal
Method in brief: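 HepG2 cells were exposed to compounds at 0.39–200 uM (ten concentrations, duplicate) in 0.5% v/v DMSO for 24 hr. After formaldehyde fixation and Triton permeabilization, Hoechst 33342-stained nuclei were imaged at 20x; DNA content was quantified, with bidirectional fitting against DMSO.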
For CC(C)CCO, the outcome was “inactive”.
With COC(=O)c1c(Cl)c(Cl)c(C(=O)OC)c(Cl)c1Cl the outcome was “inactive”.
For Clc1nc(Cl)c(Cl)c(Cl)c1Cl, the AC50 was 40 µM (active).
With O=c1[nH]c2ccc(S(=O)CCN3CCC(Cc4ccc(F)cc4)CC3)cc2o1 (stereo not given) the outcome was “inactive”.
For CC/C(=C\C(=N/O)C(N)=O)C(C)[N+](=O)[O-] (stereo not given), the outcome was “inactive”.
In the case of CC(C)=CCC/C(C)=C\CO, the outcome is reported as “inactive”.
For COCCOCCOCCOC, the outcome was “inactive”.
In the case of CC(C)=CCCC(C)CCO (stereo not given), the outcome is reported as “inactive”.
For CC(C)CCCCCCCOC(=O)CCCCC(=O)OCCCCCCCC(C)C, the outcome was “inactive”.
In the case of Cn1cnc([N+](=O)[O-])c1Sc1ncnc2nc[nH]c12, the outcome is reported as “inactive”.
In the case of CC(C)CC(C)(O)C#CC(C)(O)CC(C)C (stereo not given), the outcome is reported as “inactive”.
For CC(=O)OCCC(C)C, the outcome was “inactive”.
In the case of O=C(OC[C@H]1O[C@@H](OC(=O)c2cc(O)c(O)c(OC(=O)c3cc(O)c(O)c(O)c3)c2)[C@H](OC(=O)c2cc(O)c(O)c(OC(=O)c3cc(O)c(O)c(O)c3)c2)[C@@H](OC(=O)c2cc(O)c(O)c(OC(=O)c3cc(O)c(O)c(O)c3)c2)[C@@H]1OC(=O)c1cc(O)c(O)c(OC(=O)c2cc(O)c(O)c(O)c2)c1)c1cc(O)c(O)c(OC(=O)c2cc(O)c(O)c(O)c2)c1, the outcome is reported as “inactive”.
In the case of CCCCCCCCO, the outcome is reported as “inactive”.
In the case of CCOc1cccc(-n2cc(C(=O)N3CCN(c4cc(C(=O)O)c5ccccc5c4)CC3)nc2-c2ccc(C)cc2)c1, the AC50 is reported as 97.5 µM (active).
With CCCCC(CC)COC(=O)CCCCCCCCC(=O)OCC(CC)CCCC (stereo not given) the outcome was “inactive”.
In the case of C1=CCCC=CCCC=CCC1, the outcome is reported as “inactive”.
With CCOCCOCCOCCO the outcome was “inactive”.
With Fc1ccccc1[C@@H](F)COC1CCC(Nc2ncnc3[nH]ncc23)CC1 (stereo not given in full) the AC50 was 62.3 µM (active).
For O=C(CCCCCCCCc1cccnc1)N1CCC(C=C(c2ccccc2)c2ccccc2)CC1, the outcome was “inactive”.
For Cc1ccc(O)cc1, the outcome was “inactive”.
With CNCc1ccc(NC(=O)c2c[nH]c3c2C(=O)CCC3)cc1 the outcome was “inactive”.
With CCOCCO the outcome was “inactive”.
In the case of CC[C@H]1CC[C@H](NCc2cc3c(cc2OC)[C@H]2C[C@H]2C(=O)N3C)[C@H](c2ccccc2)N1, the outcome is reported as “inactive”.
For C[C@](N)(Cc1ccc(O)c(O)c1)C(=O)O, the outcome was “inactive”.
With CC(C)(O)c1coc(S(=O)(=O)NC(=O)Nc2c3c(cc4c2CCC4)CCC3)c1 the outcome was “inactive”.
In the case of O=P(OC(CCl)CCl)(OC(CCl)CCl)OC(CCl)CCl, the outcome is reported as “inactive”.
In the case of Cn1c(=O)c2c(ncn2C)n(C)c1=O, the outcome is reported as “inactive”.
In the case of CCOC(=O)COc1ccc2c(c1)CC(NCC(O)c1cccc(Cl)c1)CC2 (stereo not given), the outcome is reported as “inactive”.
With CNS(=O)(=O)c1cc(C(=O)N2CCC(CCN3C4CCC3CC(n3c(C)nc5ccccc53)C4)(c3cccc(F)c3)CC2)c(Cl)cc1F (stereo not given) the outcome was “inactive”.

Assay: APR_HepG2_CellLoss_24hr: Apredica 24-hour HepG2 Assay for Cell Loss (AID 2282908);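 on AC50: fit in both directions so a hit may be cell loss or gain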
Conditions: high-content imaging
Method in brief: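 Compounds were tested at 0.39–200 uM in duplicate with 0.5% v/v DMSO final. Cells were then fixed in 3.7% formaldehyde, Hoechst 33342 nuclei were imaged at 20x by HCS, and cell number was fitted bidirectionally against DMSO.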
With CC(C)CCO the outcome was “inactive”.
For COC(=O)c1c(Cl)c(Cl)c(C(=O)OC)c(Cl)c1Cl, the outcome was “inactive”.
With Clc1nc(Cl)c(Cl)c(Cl)c1Cl the AC50 was 45 µM (active).
In the case of O=c1[nH]c2ccc(S(=O)CCN3CCC(Cc4ccc(F)cc4)CC3)cc2o1 (stereo not given), the outcome is reported as “inactive”.
In the case of CC/C(=C\C(=N/O)C(N)=O)C(C)[N+](=O)[O-] (stereo not given), the outcome is reported as “inactive”.
For CC(C)=CCC/C(C)=C\CO, the outcome was “inactive”.
For COCCOCCOCCOC, the outcome was “inactive”.
In the case of CC(C)=CCCC(C)CCO (stereo not given), the outcome is reported as “inactive”.
For CC(C)CCCCCCCOC(=O)CCCCC(=O)OCCCCCCCC(C)C, the outcome was “inactive”.
With Cn1cnc([N+](=O)[O-])c1Sc1ncnc2nc[nH]c12 the outcome was “inactive”.
With CC(C)CC(C)(O)C#CC(C)(O)CC(C)C (stereo not given) the outcome was “inactive”.
In the case of CC(=O)OCCC(C)C, the outcome is reported as “inactive”.
With O=C(OC[C@H]1O[C@@H](OC(=O)c2cc(O)c(O)c(OC(=O)c3cc(O)c(O)c(O)c3)c2)[C@H](OC(=O)c2cc(O)c(O)c(OC(=O)c3cc(O)c(O)c(O)c3)c2)[C@@H](OC(=O)c2cc(O)c(O)c(OC(=O)c3cc(O)c(O)c(O)c3)c2)[C@@H]1OC(=O)c1cc(O)c(O)c(OC(=O)c2cc(O)c(O)c(O)c2)c1)c1cc(O)c(O)c(OC(=O)c2cc(O)c(O)c(O)c2)c1 the outcome was “inactive”.
For CCCCCCCCO, the outcome was “inactive”.
In the case of CCOc1cccc(-n2cc(C(=O)N3CCN(c4cc(C(=O)O)c5ccccc5c4)CC3)nc2-c2ccc(C)cc2)c1, the AC50 is reported as 88.3 µM (active).
For CCCCC(CC)COC(=O)CCCCCCCCC(=O)OCC(CC)CCCC (stereo not given), the AC50 was 117 µM (active).
For C1=CCCC=CCCC=CCC1, the outcome was “inactive”.
With CCOCCOCCOCCO the outcome was “inactive”.
For Fc1ccccc1[C@@H](F)COC1CCC(Nc2ncnc3[nH]ncc23)CC1 (stereo not given in full), the AC50 was 52.4 µM (active).
With O=C(CCCCCCCCc1cccnc1)N1CCC(C=C(c2ccccc2)c2ccccc2)CC1 the outcome was “inactive”.
With Cc1ccc(O)cc1 the outcome was “inactive”.
For CNCc1ccc(NC(=O)c2c[nH]c3c2C(=O)CCC3)cc1, the outcome was “inactive”.
In the case of CCOCCO, the outcome is reported as “inactive”.
For CC[C@H]1CC[C@H](NCc2cc3c(cc2OC)[C@H]2C[C@H]2C(=O)N3C)[C@H](c2ccccc2)N1, the outcome was “inactive”.
For C[C@](N)(Cc1ccc(O)c(O)c1)C(=O)O, the outcome was “inactive”.
For CC(C)(O)c1coc(S(=O)(=O)NC(=O)Nc2c3c(cc4c2CCC4)CCC3)c1, the outcome was “inactive”.
For O=P(OC(CCl)CCl)(OC(CCl)CCl)OC(CCl)CCl, the AC50 was 55.6 µM (active).
In the case of Cn1c(=O)c2c(ncn2C)n(C)c1=O, the outcome is reported as “inactive”.
In the case of CCOC(=O)COc1ccc2c(c1)CC(NCC(O)c1cccc(Cl)c1)CC2 (stereo not given), the AC50 is reported as 84.4 µM (active).
With CNS(=O)(=O)c1cc(C(=O)N2CCC(CCN3C4CCC3CC(n3c(C)nc5ccccc53)C4)(c3cccc(F)c3)CC2)c(Cl)cc1F (stereo not given) the AC50 was 62.9 µM (active).
